Results filed as inconclusive are left out. Values without a mark were called inactive. Activity calls are given as the source filed them. Calls come from the whole dose curve; as a rule, active = well fitted cell-killing curve with a large enough effect; inconclusive = small, poorly fitted or top-dose-only effect, or effect the other way; inactive = no such curve, though single readings can be large or run the other way.

We go through 37 compounds from PubChem BioAssay (NCATS).
Potency is the fitted concentration of half-maximal effect.

One assay can be described thus: Quantitative High-Throughput drug screen in 47 multiple myeloma cell lines against the NCATS MIPE library collection: Karpas25_ECACC cell viability assay (AID 1918968; note: nearly all actives have a fitted effect of over 35% in size). To be noted: Karpas25 myeloma viability, CellTiter-Glo ATP, 48 h; series mostly up to 45.8 µM; viability (% of control): at the top concentration. The procedure, abridged: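 CellTiter-Glo ATP luminescence gave viability after 48 h compound treatment at 37C of 500 multiple myeloma cells per well. Normalisation used DMSO-only wells as 100% and media-only wells as 0% viability; primary qHTS of approved and investigational drugs.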
As to `CC1(C)S[C@H]2[C@H](NC(=O)[C@@H](N)c3ccc(O)cc3)C(=O)N2[C@@H]1C(=O)O`, the Potency is 4.69 µM (active).

For the compound `CC(=NNC(=S)N1CCC1)c1ccccn1`, the “viability (% of control)” value was 4.08%.

On to `CN1CCN(CCOc2cc(OC3CCOCC3)c3c(Nc4c(Cl)ccc5c4OCO5)ncnc3c2)CC1`, for which the Potency is 16.6 µM (active).

Turning to `O=C(OCC#CCSc1nnc(-c2cccc3ccccc23)o1)c1cc2ccccc2s1`, the “viability (% of control)” value is 106%.

Consider `CCNc1cc(NC2CCC(O)CC2)nc(Nc2ccc3c(ccn3Cc3ccccc3)c2)n1` (stereo unspecified), for which the Potency was 18.7 µM (active).

As for `CC=CC(=O)N(CC)c1ccccc1C`, the “viability (% of control)” value is 107%.

Another assay can be described thus: Quantitative High-Throughput drug screen in 47 multiple myeloma cell lines against the NCATS MIPE library collection: KMS27_JCRB cell viability assay (AID 1918970). Note: nearly all actives have a fitted effect of over 30% in size. To be noted: KMS27 myeloma cells, CellTiter-Glo ATP viability, 48 h; series mostly up to 45.8 µM; viability (% of DMSO): at the top concentration. The procedure, abridged: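 CellTiter-Glo luminescence after 48 h drug exposure at 37 °C; 500 cells/well, 1536-well format, pin-tool compound addition; DMSO = 100%, media-only = 0% viability.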
For the compound `COC[C@@H](c1ccc(C(F)(F)F)cc1)N1CCN(C2(C)CCN(C(=O)c3c(C)ncnc3C)CC2)C[C@H]1C`, the “viability (% of DMSO)” value was 94.7%.

As for `CC(C)(C)COc1ccc(-n2cc(C(=O)O)cn2)cc1C#N`, the “viability (% of DMSO)” value was 139%.

`O=C(Nc1cc(Cl)cc2c1[nH]c1cnccc12)c1cccnc1`: the “viability (% of DMSO)” value is 116%.

Turning to `OC[C@H]1O[C@@H](n2cnc3c2NC=NC[C@@H]3O)C[C@H]1O`, the Potency was 13.2 µM (active).

Turning to `Cc1cnc(C(=O)O)c[n+]1[O-]`, the “viability (% of DMSO)” value is 115%.

Take `CC(=Cc1ccccc1)C=C1SC(=S)N(CC(=O)O)C1=O`: the Potency was 0.59 µM (active).

As for `Nc1ncnc2c1ncn2[C@@H]1O[C@H](CO)C[C@@H]1O`, the “viability (% of DMSO)” value is 124%.

`O=c1c(-c2ccc(O)cc2)coc2cc(O)ccc12`: the “viability (% of DMSO)” value is 113%.

For `CC(=O)O[C@]1(C(C)=O)CC[C@@H]2[C@@H]3C[C@H](C)C4=CC(=O)CC[C@]4(C)[C@H]3CC[C@@]21C`, the “viability (% of DMSO)” value was 103%.

Regarding `O=C(NCc1ccncc1)C12C[C@H]3C[C@@H](C1)CC(c1ccc(Cl)cc1)(C3)C2`, the Potency is 8.33 µM (active).

Consider `COc1ccc(-c2nc(N3CCOCC3)c3sc(CN(C)c4ncc(C(=O)NO)cn4)cc3n2)cn1`, for which the Potency was 0.001 µM (active).

Turning to `Nc1ncnc2c1ncn2[C@@H]1O[C@@H](CO)[C@H](O)[C@H]1O`, the “viability (% of DMSO)” value is 97.9%.

Take `CNC1CCC(N(Cc2cccc(-c3ccncc3)c2)C(=O)c2sc3c(F)ccc(F)c3c2Cl)CC1` (stereo unspecified): the Potency was 18.7 µM (active).

Turning to `Oc1ccc(C2=Cc3ccc(O)cc3OC2)cc1`, the Potency was 2.09 µM (active).

In the case of `NC1=N[C@@]2(c3cc(NC(=O)c4ccc(F)cn4)ccc3F)COC[C@@H]2CS1`, the Potency is 0.264 µM (active).

For the compound `CC[C@H]1OC(=O)[C@H](C)C(=O)[C@H](C)[C@@H](O[C@H]2O[C@H](C)C[C@H](N(C)C)[C@@H]2O)[C@](C)(OC)C[C@@H](C)C(=O)[C@H](C)[C@H]2N(CCCCn3cnc(-c4cccnc4)c3)C(=O)O[C@]12C`, the “viability (% of DMSO)” value is 117%.

As for `c1cc(-c2sc(-c3ccncc3)c(-c3ccncc3)c2-c2ccncc2)ccn1`, the Potency was 3.32 µM (active).

`CCOC(=O)O[C@]1(C(=O)OCCl)CC[C@@H]2[C@H]3CCC4=CC(=O)C=C[C@]4(C)[C@@H]3[C@@H](O)C[C@@]21C`: the “viability (% of DMSO)” value was 148%.

In the case of `C[C@]12CC[C@@H]3c4ccc(O)cc4C[C@@H](CCCCCCCCCS(=O)CCCC(F)(F)C(F)(F)F)[C@H]3[C@H]1CC[C@H]2O` (stereo partly specified), the “viability (% of DMSO)” value was 117%.

Regarding `C[C@H](NC(=O)C(=O)Nc1ccccc1C(C)(C)C)C(=O)N[C@@H](CC(=O)O)C(=O)COc1c(F)c(F)cc(F)c1F`, the Potency is 3.32 µM (active).

For the compound `CC1CCC(C(=O)N(c2cc(C#CC(C)(C)C)sc2C(=O)O)C2CCC(O)CC2)CC1` (stereo unspecified), the “viability (% of DMSO)” value was 122%.

On to `Cc1cc(OCCCc2c(C(=O)O)n(Cc3cccnc3)c3c(-c4c(COc5ccc(N6CCN([S+](C)(=O)[O-])CC6)cc5)nn(C)c4C)cccc23)cc(C)c1Cl`, for which the “viability (% of DMSO)” value was 114%.

As for `O=C(NC1CCOCC1)c1ccc(-c2cc(-c3cn[nH]c3-c3ccccn3)ccn2)cc1`, the “viability (% of DMSO)” value is 140%.

For the compound `Cc1ccn(-c2ccc(-c3ncco3)cc2)c(=O)c1-c1ccc2nc(N)ncc2c1`, the “viability (% of DMSO)” value was 95.1%.

Regarding `O=C(Nc1c(Cl)cncc1Cl)c1ccc(OC(F)F)c(OCC2CC2)c1`, the “viability (% of DMSO)” value was 138%.

As to `COc1cccc2c1CCCC2CCCN1CCN(C2CCCCC2)CC1` (stereo unspecified), the Potency was 16.6 µM (active).

Turning to `COc1ccc(C2CC(c3ccccc3)=NN2c2ccc(S(N)(=O)=O)cc2)cc1` (stereo unspecified), the Potency was 8.33 µM (active).

In the case of `CC1(C)S[C@H]2[C@H](NC(=O)[C@@H](N)c3ccc(O)cc3)C(=O)N2[C@@H]1C(=O)O`, the Potency is 0.935 µM (active).

For the compound `CC(=NNC(=S)N1CCC1)c1ccccn1`, the Potency was 0.001 µM (active).

As for `Nc1ncnc2ccccc12`, the “viability (% of DMSO)” value is 150%.

Take `CN1CCN(CCOc2cc(OC3CCOCC3)c3c(Nc4c(Cl)ccc5c4OCO5)ncnc3c2)CC1`: the Potency is 16.6 µM (active).

As for `O=C(OCC#CCSc1nnc(-c2cccc3ccccc23)o1)c1cc2ccccc2s1`, the “viability (% of DMSO)” value is 112%.

For the compound `CCNc1cc(NC2CCC(O)CC2)nc(Nc2ccc3c(ccn3Cc3ccccc3)c2)n1` (stereo unspecified), the Potency was 16.6 µM (active).

Take `CC=CC(=O)N(CC)c1ccccc1C`: the “viability (% of DMSO)” value is 111%.

A further assay can be described thus: Quantitative High-Throughput drug screen in 47 multiple myeloma cell lines against the NCATS MIPE library collection: KMS12BM_JCRB cell viability assay (AID 1918971). Note: nearly all actives have a fitted effect of over 35% in size. To be noted: KMS12BM myeloma viability, CellTiter-Glo ATP, 48 h; series mostly up to 45.8 µM; viability, % of DMSO: at the top concentration. The method, boiled down: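 We plated 500 myeloma cells per well, pinned in MIPE 4.0 compounds, and incubated for 48 hours at 37C. ATP was then quantified with CellTiter-Glo, with DMSO and media-only wells defining 100% and 0%.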
With `COC[C@@H](c1ccc(C(F)(F)F)cc1)N1CCN(C2(C)CCN(C(=O)c3c(C)ncnc3C)CC2)C[C@H]1C`, the “viability, % of DMSO” value is 127%.

On to `CC(C)(C)COc1ccc(-n2cc(C(=O)O)cn2)cc1C#N`, for which the “viability, % of DMSO” value was 124%.

On to `O=C(Nc1cc(Cl)cc2c1[nH]c1cnccc12)c1cccnc1`, for which the Potency was 18.7 µM (active).

Consider `Cc1cnc(C(=O)O)c[n+]1[O-]`, for which the “viability, % of DMSO” value is 140%.

As for `CC(=Cc1ccccc1)C=C1SC(=S)N(CC(=O)O)C1=O`, the “viability, % of DMSO” value was 130%.

With `Nc1ncnc2c1ncn2[C@@H]1O[C@H](CO)C[C@@H]1O`, the Potency was 20.9 µM (active).

As for `Cc1c(NC(=O)c2ccc(C(C)(C)C)cc2)cccc1-c1cn(C)c(=O)c(Nc2ccc(C(=O)N3CCOCC3)cc2)n1`, the Potency is 23.5 µM (active).

As to `CC(=O)O[C@]1(C(C)=O)CC[C@@H]2[C@@H]3C[C@H](C)C4=CC(=O)CC[C@]4(C)[C@H]3CC[C@@]21C`, the Potency was 16.6 µM (active).

On to `O=C(NCc1ccncc1)C12C[C@H]3C[C@@H](C1)CC(c1ccc(Cl)cc1)(C3)C2`, for which the Potency was 20.9 µM (active).

For `COc1ccc(-c2nc(N3CCOCC3)c3sc(CN(C)c4ncc(C(=O)NO)cn4)cc3n2)cn1`, the “viability, % of DMSO” value is 29.8%.

Turning to `Nc1ncnc2c1ncn2[C@@H]1O[C@@H](CO)[C@H](O)[C@H]1O`, the “viability, % of DMSO” value was 128%.

As for `Oc1ccc(C2=Cc3ccc(O)cc3OC2)cc1`, the Potency was 2.96 µM (active).

Regarding `NC1=N[C@@]2(c3cc(NC(=O)c4ccc(F)cn4)ccc3F)COC[C@@H]2CS1`, the “viability, % of DMSO” value is 158%.

For `CC[C@H]1OC(=O)[C@H](C)C(=O)[C@H](C)[C@@H](O[C@H]2O[C@H](C)C[C@H](N(C)C)[C@@H]2O)[C@](C)(OC)C[C@@H](C)C(=O)[C@H](C)[C@H]2N(CCCCn3cnc(-c4cccnc4)c3)C(=O)O[C@]12C`, the Potency was 29.6 µM (active).

For the compound `C[C@]12CC[C@@H]3c4ccc(O)cc4C[C@@H](CCCCCCCCCS(=O)CCCC(F)(F)C(F)(F)F)[C@H]3[C@H]1CC[C@H]2O` (stereo partly specified), the Potency is 16.6 µM (active).

Regarding `Cc1cc(OCCCc2c(C(=O)O)n(Cc3cccnc3)c3c(-c4c(COc5ccc(N6CCN([S+](C)(=O)[O-])CC6)cc5)nn(C)c4C)cccc23)cc(C)c1Cl`, the Potency is 26.4 µM (active).

As to `O=C(NC1CCOCC1)c1ccc(-c2cc(-c3cn[nH]c3-c3ccccn3)ccn2)cc1`, the “viability, % of DMSO” value is 175%.

On to `O=C(Nc1cccc(Br)c1)c1cccc(S(=O)(=O)N2CCCCCC2)c1`, for which the Potency was 20.9 µM (active).

For the compound `Cc1ccn(-c2ccc(-c3ncco3)cc2)c(=O)c1-c1ccc2nc(N)ncc2c1`, the Potency is 13.2 µM (active).

In the case of `O=C(Nc1c(Cl)cncc1Cl)c1ccc(OC(F)F)c(OCC2CC2)c1`, the “viability, % of DMSO” value is 161%.

Consider `COc1cccc2c1CCCC2CCCN1CCN(C2CCCCC2)CC1` (stereo unspecified), for which the Potency was 23.5 µM (active).

With `COc1ccc(Cc2nccc3cc(OC)c(OC)cc23)cc1OC`, the Potency is 16.6 µM (active).

`COc1ccc(C2CC(c3ccccc3)=NN2c2ccc(S(N)(=O)=O)cc2)cc1` (stereo unspecified): the Potency was 18.7 µM (active).

`CC(=NNC(=S)N1CCC1)c1ccccn1`: the Potency is 0.0042 µM (active).

For `O=C(OCC#CCSc1nnc(-c2cccc3ccccc23)o1)c1cc2ccccc2s1`, the Potency was 16.6 µM (active).

As to `CC=CC(=O)N(CC)c1ccccc1C`, the “viability, % of DMSO” value was 108%.
